Source: PubChem BioAssay AID1159580 (chemical genetic matrix, 2015)
About 2,000 (36%) of roughly 5,500 compounds were called active. Roughly 18% stayed inconclusive and do not appear here. Cut-off read from the data, not from the text of the source: active = normalized growth mostly below about 0.91 (no sharp cut-off); inconclusive = no clear call, values can overlap the other calls; inactive = mostly above about 0.92. This is one part of the list.

Assay: chemical genetic growth profiling, strain panel (AID 1159580);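 note: tested at 20 µM; growth read once vehicle control cultures reached saturation at 30 °C; 1 = growth at the plate median or of vehicle wells; lower values mean less growth of the strain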
Details: S. cerevisiae deletion strains, growth OD

Measured: normalized growth

COC(=O)/C(C)=C\CC12OC(C)(C)C3CC(C=C4C(=O)c5c(OC)c6c(c(CC=C(C)C)c5OC431)OC(C)(CCC=C(C)C)C=C6)C2=O (centres undefined)
inactive: locus YAL021C, strain ccr4, hits give low values 0.991 | locus YAL026C, strain drs2, hits give low values 1.02 | locus YAL030W, strain snc1, hits give low values 1.03 | locus YBL061C, strain skt5, hits give low values 1.02 | locus YBR009C, strain hhf1, hits give low values 0.999 | locus YBR021W, strain FUR4, hits give low values 1.03 | locus YBR023C, strain chs3, hits give low values 1.01 | locus YBR171W, strain sec66, hits give low values 1.03 | locus YBR229C, strain ROT2, hits give low values 1.01 | locus YBR231C, strain swc5, hits give low values 1.03 | locus YBR279W, strain paf1, hits give low values 1.01 | locus YCL011C, strain gbp2, hits give low values 1.02 | locus YCL016C, strain dcc1, hits give low values 1.01 | locus YCL029C, strain bik1, hits give low values 0.983 | locus YCL061C, strain MRC1, hits give low values 1.01 | locus YCL069W, strain vba3, hits give low values 1.02 | locus YCR088W, strain abp1, hits give low values 1.02 | locus YDL005C, strain med2, hits give low values 1.03 | locus YDL035C, strain GPR1, hits give low values 0.964 | locus YDL040C, strain nat1, hits give low values 1.01 | locus YDL074C, strain BRE1, hits give low values 0.963 | locus YDL101C, strain DUN1, hits give low values 1.01 | locus YDL185W, strain tfp1, hits give low values 1.01 | locus YDL192W, strain arf1, hits give low values 0.987 | locus YDR001C, strain nth1, hits give low values 1.02 | locus YDR069C, strain doa4, hits give low values 1.03 | locus YDR101C, strain arx1, hits give low values 0.989 | locus YDR137W, strain rgp1, hits give low values 0.946 | locus YDR150W, strain NUM1, hits give low values 1.01 | locus YDR159W, strain sac3, hits give low values 1.06 | locus YDR162C, strain NBP2, hits give low values 0.941 | locus YDR195W, strain ref2 1.02 | locus YDR297W, strain sur2, hits give low values 1.04 | locus YDR318W, strain mcm21, hits give low values 0.982 | locus YDR334W, strain swr1, hits give low values 1.02 | locus YDR335W, strain msn5, hits give low values 1.02 | locus YDR388W, hits give low values 0.985 | locus YDR392W, strain spt3, hits give low values 0.966 | locus YDR502C, strain sam2, hits give low values 0.979 | locus YEL003W, strain gim4, hits give low values 1.01 | locus YEL037C, strain rad23, hits give low values 1.01 | locus YEL061C, strain CIN8 (second series), hits give low values 1.02 | locus YEL061C, strain CIN8, hits give low values 1 | locus YER015W, strain faa2, hits give low values 1.02 | locus YER016W, strain bim1, hits give low values 1.01 | locus YER110C, hits give low values 0.988 | locus YER111C, strain swi4, hits give low values 1.02 | locus YER155C, strain BEM2 (second series), hits give low values 1.02 | locus YER155C, strain BEM2, hits give low values 1.01 | locus YER167W, strain BCK2, hits give low values 0.993 | locus YFR010W, strain ubp6, hits give low values 1.03 | locus YGL078C, strain dbp3, hits give low values 0.989 | locus YGL086W, strain mad1, hits give low values 0.974 | locus YGL167C, strain pmr1, hits give low values 1.02 | locus YGL173C, strain kem1, hits give low values 1.02 | locus YGL227W, strain vid30, hits give low values 1.02 | locus YGL240W, strain doc1, hits give low values 1.02 | locus YGL248W, strain PDE1, hits give low values 0.986 | locus YGL253W, strain hxk2, hits give low values 1.01 | locus YGR135W, strain pre9, hits give low values 0.997 | locus YGR252W, strain gcn5, hits give low values 0.987 | locus YHR013C, strain ard1, hits give low values 0.996 | locus YHR027C, strain rpn1, hits give low values 1.02 | locus YHR030C, strain SLT2, hits give low values 1 | locus YHR079C, strain IRE1 (second series), hits give low values 1 | locus YHR094C, strain hxt1, hits give low values 1.01 | locus YHR129C, strain ARP1, hits give low values 0.985 | locus YHR142W, strain chs7, hits give low values 1.04 | locus YHR200W, strain rpn10, hits give low values 0.991 | locus YIL066C, strain RNR3, hits give low values 0.96 | locus YIL073C, strain SPO22, hits give low values 0.878 | locus YIL125W, strain kgd1, hits give low values 0.992 | locus YIR030C, strain dcg1, hits give low values 0.989 | locus YJL092W, strain hpr5, hits give low values 1.02 | locus YJL095W, strain BCK1 (second series), hits give low values 1.01 | locus YJL095W, strain BCK1, hits give low values 0.961 | locus YJL115W, strain asf1, hits give low values 1.03 | locus YJL129C, strain trk1, hits give low values 0.987 | locus YJL134W, strain LCB3, hits give low values 1 | locus YJL154C, strain vps35, hits give low values 1.02 | locus YJL164C, strain tpk1, hits give low values 0.988 | locus YJL166W, strain qcr8, hits give low values 1.01 | locus YJL168C, strain set2, hits give low values 0.982 | locus YJL187C, strain SWE1 (second series), hits give low values 0.976 | locus YJL187C, strain SWE1, hits give low values 1.01 | locus YJR043C, strain POL32, hits give low values 0.998 | locus YJR075W, strain HOC1, hits give low values 0.999 | locus YKL009W, strain mrt4, hits give low values 0.964 | locus YKL068W, hits give low values 0.992 | locus YKL085W, strain MDH1 (second series), hits give low values 0.993 | locus YKL085W, strain MDH1, hits give low values 0.993 | locus YKL160W, strain elf1, hits give low values 1.02 | locus YKR001C, strain vps1, hits give low values 0.97 | locus YKR026C, strain gcn3, hits give low values 1.02 | locus YKR091W, strain srl3, hits give low values 1.01 | locus YLL001W, strain dnm1, hits give low values 1 | locus YLL026W, hits give low values 1.01 | locus YLL041C, strain sdh2, hits give low values 1.02 | locus YLR027C, strain aat2, hits give low values 1.01 | locus YLR039C, strain RIC1, hits give low values 0.893 | locus YLR058C, strain SHM2, hits give low values 0.993 | locus YLR102C, strain apc9, hits give low values 1 | locus YLR221C, strain rsa3, hits give low values 1.02 | locus YLR258W, strain gsy2, hits give low values 1.03 | locus YLR262C, strain YPT6 (second series), hits give low values 0.993 | locus YLR262C, strain YPT6, hits give low values 0.986 | locus YLR268W, strain sec22, hits give low values 0.961 | locus YLR320W, strain mms22, hits give low values 1.01 | locus YLR330W, strain CHS5, hits give low values 1.01 | locus YLR342W, strain FKS1 (second series), hits give low values 0.977 | locus YLR342W, strain FKS1, hits give low values 1.03 | locus YLR357W, strain rsc2, hits give low values 1.01 | locus YLR370C, strain arc18, hits give low values 1.01 | locus YLR371W, strain rom2, hits give low values 1.02 | locus YLR384C, strain iki3, hits give low values 1.01 | locus YLR418C, strain cdc73, hits give low values 0.941 | locus YML016C, strain PPZ1, hits give low values 0.994 | locus YML032C, strain rad52, hits give low values 1 | locus YML120C, strain ndi1, hits give low values 1.01 | locus YML124C, strain tub3, hits give low values 0.994 | locus YMR058W, strain fet3, hits give low values 1.02 | locus YMR078C, strain ctf18, hits give low values 0.999 | locus YMR125W, strain sto1, hits give low values 1.02 | locus YMR129W, hits give low values 1.02 | locus YMR205C, strain PFK2, hits give low values 0.993 | locus YMR223W, strain ubp8, hits give low values 0.981 | locus YMR231W, strain pep5, hits give low values 0.99 | locus YMR263W, strain SAP30, hits give low values 1 | locus YMR307W, strain GAS1, hits give low values 1.08 | locus YNL067W, strain RPL9B, hits give low values 0.988 | locus YNL071W, strain lat1, hits give low values 1.02 | locus YNL128W, strain TEP1, hits give low values 0.991 | locus YNL209W, strain ssb2, hits give low values 1.01 | locus YNL233W, strain BNI4, hits give low values 0.988 | locus YNL248C, strain rpa49, hits give low values 1.03 | locus YNL250W, strain rad50, hits give low values 0.985 | locus YNL271C, strain bni1, hits give low values 0.982 | locus YNL298W, strain CLA4, hits give low values 0.976 | locus YNL307C, strain MCK1, hits give low values 0.997 | locus YNL322C, strain KRE1 (second series), hits give low values 1.01 | locus YNL322C, strain KRE1, hits give low values 1 | locus YNR049C, strain mso1, hits give low values 1.02 | locus YNR052C, strain pop2, hits give low values 0.983 | locus YOL012C, strain htz1 0.825 | locus YOL147C, strain pex11, hits give low values 0.991 | locus YOR001W, strain rrp6, hits give low values 1.03 | locus YOR061W, strain CKA2, hits give low values 0.984 | locus YOR069W, strain VPS5, hits give low values 0.996 | locus YOR070C, strain gyp1, hits give low values 1 | locus YOR080W, strain dia2, hits give low values 1.02 | locus YOR083W, strain WHI5, hits give low values 0.99 | locus YOR106W, strain vam3, hits give low values 1 | locus YOR136W, strain idh2, hits give low values 0.994 | locus YOR144C, strain elg1, hits give low values 0.995 | locus YOR184W, strain ser1, hits give low values 0.978 | locus YOR265W, strain rbl2, hits give low values 1.01 | locus YOR270C, strain vph1, hits give low values 1.05 | locus YOR290C, strain snf2, hits give low values 0.991 | locus YOR316C, strain cot1, hits give low values 0.986 | locus YPL051W, strain arl3, hits give low values 0.995 | locus YPL078C, strain atp4, hits give low values 1.03 | locus YPL106C, strain sse1, hits give low values 1.01 | locus YPL240C, strain hsp82, hits give low values 1.02 | locus YPL241C, strain CIN2, hits give low values 1 | locus YPR119W, strain clb2, hits give low values 0.992 | locus YPR141C, strain kar3, hits give low values 0.985 | locus YPR163C, strain tif3, hits give low values 0.975 | locus YPR167C, strain met16, hits give low values 0.972 | strain wtn01, hits give low values 0.984
